Each sequence was assayed against PSG2 (assay: pooled miR-30 sensor sort-seq; sequence = guide strand). Conditions: shRNA.
Also: reference of the scale not given here.

**Q.** Which sensor-assay potency score (higher = more potent) does the source give for TTAAAAGTGATGCTGTGACCAG here?
**A.** -0.575

**Q.** TTCTTGTAGAAGCAGAGACTTT was tested. Which sensor-assay potency score (higher = more potent) did it give?
**A.** -1.51

**Q.** With TAAAAGTGATGCTGTGACCAGG as the sequence, how does the sensor-assay potency score (higher = more potent) read?
**A.** -0.171

**Q.** How did the sensor-assay potency score (higher = more potent) turn out when AAACCTATGAGTCATAGGGAGG was run?
**A.** -1.86

**Q.** With TAGAGGTTATCTCCTGAACGGT as the sequence, how does the sensor-assay potency score (higher = more potent) read?
**A.** -0.865

**Q.** How did the sensor-assay potency score (higher = more potent) turn out when TTGACTGTCAACGATGTGGAGC was run?
**A.** -0.475

**Q.** Which sensor-assay potency score (higher = more potent) does the source give for ACAAGTAGAGGTTATCTCCTGA here?
**A.** 0.66

**Q.** With TTTCGGACAGCTGAAACCTATG as the sequence, how does the sensor-assay potency score (higher = more potent) read?
**A.** -1.61

**Q.** TTTCTCGTCCACTATATGCAGG was tested. Which sensor-assay potency score (higher = more potent) did it give?
**A.** -0.849

**Q.** TAGAAGCAGAGACTTTGACTGT was tested. Which sensor-assay potency score (higher = more potent) did it give?
**A.** -0.247

The sequences below were run against PSIP1 in the same assay as above. Conditions: shRNA.

**Q.** With TTAAGTTTTAGTGACTTCCTAA as the sequence, how does the sensor-assay potency score (higher = more potent) read?
**A.** -0.13

**Q.** Which sensor-assay potency score (higher = more potent) does the source give for TTCATGGTCGGTATCTTCCTTT here?
**A.** -0.126

**Q.** For TTGATTGTTTAGTTGCTGCCTG, which sensor-assay potency score (higher = more potent) is on record?
**A.** 0.524

**Q.** For TTGACTTGAAAATTTCACTTTT, which sensor-assay potency score (higher = more potent) is on record?
**A.** -0.471

**Q.** How did the sensor-assay potency score (higher = more potent) turn out when TTAGTCACATCCTCATTGCTGG was run?
**A.** 0.128

**Q.** With TTGAAAATATGCTACAACCATG as the sequence, how does the sensor-assay potency score (higher = more potent) read?
**A.** -1.01

**Q.** TTATACAACATTGTAGACTTTT was tested. Which sensor-assay potency score (higher = more potent) did it give?
**A.** -0.451

**Q.** How did the sensor-assay potency score (higher = more potent) turn out when TTAATCTCAGCATGTATCCTTT was run?
**A.** 0.197

**Q.** For TTCAACATCAAACCTATGCTTA, which sensor-assay potency score (higher = more potent) is on record?
**A.** 0.354

**Q.** How did the sensor-assay potency score (higher = more potent) turn out when TTAGTTACTAGTGCCTGCCTAT was run?
**A.** 0.32

**Q.** How did the sensor-assay potency score (higher = more potent) turn out when TATCTATCTCCCATAAACCTTC was run?
**A.** -0.586
